This is an account of results in PubChem BioAssay (EPA / NIEHS).

Records with an inconclusive call do not appear. Activity calls are given as the source filed them. The calls were made as follows, unless noted: active = hit-call score of the fitted dose curve at least 0.9, where 1 is the maximum; inconclusive = response in the unintended direction; inactive = score below 0.9.

The nature of experiment [1]: Tanguay_ZF_120hpf_SOMI_legacy: (Legacy) Oregon State University Tanguay Lab 120 Hour Post-fertilization zebrafish Assay for Somite Malformation (AID 2283647). The procedure, abridged: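 Somitogenesis defects are recorded as binary calls in whole larvae at 120 hpf after continuous static chemical exposure starting at 6 hpf in dechorionated 5D embryos. DMSO serves as negative control and baseline.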

The nature of experiment [2]: Tanguay_ZF_120hpf_PFIN_legacy: (Legacy) Oregon State University Tanguay Lab 120 Hour Post-fertilization zebrafish Assay for Pectoral Fin Malformation (AID 2283648).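 Also: each larva judged yes or no for fin defect by brightfield with dead larvae skipped.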 The method, boiled down: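 Pectoral fin malformation was recorded as a binary endpoint at 120 hpf in wild-type Tropical 5D larvae, which had been dechorionated and exposed statically from 6 hpf at 28C in 0.64% DMSO. Dead embryos were excluded.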

Experiment [3] is described as follows: Tanguay_ZF_120hpf_CFIN_legacy: (Legacy) Oregon State University Tanguay Lab 120 Hour Post-fertilization zebrafish Assay for Caudal Fin Malformation (AID 2283649). The procedure, abridged: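 Single dechorionated 5D wild-type embryos are dosed at 6 hpf (final DMSO 0.64%) and held statically at 28C. Caudal fin malformation is recorded as present or absent at 120 hpf under brightfield, excluding dead embryos.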

The nature of experiment [4]: Tanguay_ZF_120hpf_PIG_legacy: (Legacy) Oregon State University Tanguay Lab 120 Hour Post-fertilization zebrafish Assay for Pigmentation Malformation (AID 2283650). The method, boiled down:
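Pigment malformation recorded as a binary call at 120 hpf in zebrafish (Tropical 5D) exposed singly from 6 hpf after pronase dechorionation. Static, sealed, 28C exposure, 0.64% DMSO; mortality excludes scoring; positive-direction fit against DMSO.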

Experiment [5] is described as follows: Tanguay_ZF_120hpf_CIRC_legacy: (Legacy) Oregon State University Tanguay Lab 120 Hour Post-fertilization zebrafish Assay for Circulatory Malformation (AID 2283651). The procedure, abridged:
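Static exposure, 6–120 hpf, 28C, sealed and dark; one dechorionated 5D embryo/well; DMSO 0.64% v/v final. Binary circulation endpoint by brightfield; dead embryos not scored.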

A short description of experiment [6]: Tanguay_ZF_120hpf_TRUN_legacy: (Legacy) Oregon State University Tanguay Lab 120 Hour Post-fertilization zebrafish Assay for Truncated Body (AID 2283655). The procedure, abridged:
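Single dechorionated zebrafish embryos received test chemical from 6 hpf in 0.64% DMSO, kept at 28C. At 120 hpf, brightfield inspection noted any truncated body.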

Experiment [7] can be described thus: Tanguay_ZF_120hpf_NC_legacy: (Legacy) Oregon State University Tanguay Lab 120 Hour Post-fertilization zebrafish Assay for Notochord and Tail Malformation (AID 2283656). The procedure, abridged:
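Binary notochord-distortion calls, made by brightfield inspection, form the read-out; activity is fitted in the positive direction against DMSO. Exposure ran statically from 6 to 120 hpf at 28C with 0.64% DMSO.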

The nature of experiment [8]: Tanguay_ZF_120hpf_TR_legacy: (Legacy) Oregon State University Tanguay Lab 120 Hour Post-fertilization zebrafish Assay for Touch Response (AID 2283667). The method, boiled down:
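Binary touch-response endpoint in larvae at 120 hpf after static waterborne exposure from embryo stage (28°C, 0.64% DMSO vehicle, 5 uM trimethyltin chloride as positive control); embryos dead at 24 or 120 hpf excluded; fitted as gain versus DMSO.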

Experiment [9] can be described thus: Tanguay_ZF_120hpf_SWIM_legacy: (Legacy) Oregon State University Tanguay Lab 120 Hour Post-fertilization zebrafish Assay for Swim Bladder Malformation (AID 2283654).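 Also: swim bladder malformation in each larva scored yes or no under brightfield.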 The procedure, abridged:
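Scoring is binary for swim bladder defects at 120 hpf, by brightfield inspection of zebrafish larvae. Embryos were exposed singly from 6 hpf after pronase dechorionation, at 28C with 0.64% DMSO; mortality excluded scoring.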

A short description of experiment [10]: STM_H9_CystineISnorm_perc: Stemina devTOX quickPredict H9 human embryonic stem cell (hESC)-based Assay for Cystine (CYSS) Metabolite Biomarker, Normalized (AID 2283713; active = hit-call score of the fitted dose curve at least 0.9, where 1 is the maximum; inactive = score below 0.9). The method, boiled down: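 UPLC-HRMS read-out: endogenous cystine peak area in spent medium, normalized to isotope-labeled internal standard and to median of 0.1% DMSO controls. Pluripotent H9 cells, 72h exposure, daily medium/compound replenishment; medium from last 24h sampled.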

A short description of experiment [11]: CCTE_Padilla_ZF_144hpf_TERATOSCORE: (Legacy) CCTE's 144 Hour Post-fertilization zebrafish Assay Teratoscore, Padilla Lab (AID 2283679; active = hit-call score of the fitted dose curve at least 0.9, where 1 is the maximum; inactive = score below 0.9;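 as to AC50: zebrafish embryos with chorions exposed by immersion from 6-8 hpf to 5 dpf with daily renewal; teratogenicity score from eye scoring of death hatching and malformations at 144 hpf; higher score means more developmental defects relative to DMSO baseline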). The procedure, abridged:
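Larvae scored by eye at 144 hpf for death, hatching and malformations after a day in clean Hanks'. Before that, daily-renewed exposure at 80 uM (0.4% DMSO, 26C) from roughly 6-8 hpf through 5 dpf, 4 embryos per chemical.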

Read-out in experiment [12]: kallikrein-3 (KLK3), KLK3 (gene 354)
The experiment in a line: LTEA_HepaRG_KLK3: Life Technologies and Expression Analysis (LTEA) Assay for kallikrein-3 (KLK3) using HepaRG (AID 2283652; active = hit-call score of the fitted dose curve at least 0.9, where 1 is the maximum; inactive = score below 0.9). The note with it: mRNA level, 48 h; actives raise or lower the signal. The procedure, abridged: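 KLK3 transcript levels were measured by TaqMan qRT-PCR with normalisation to three housekeeping genes. HepaRG cultures received chemicals for 48 h at up to 100 uM (half-log, 8 points, 0.5% DMSO vehicle), fitted in both directions against DMSO.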

Read-out in experiment [13]: solute carrier (SLC22A6), SLC22A6 (gene 9356)
Nature of the experiment: LTEA_HepaRG_SLC22A6: Life Technologies and Expression Analysis (LTEA) Assay for solute carrier (SLC22A6) using HepaRG (AID 2283653; active = hit-call score of the fitted dose curve at least 0.9, where 1 is the maximum; inactive = score below 0.9). The note with it: mRNA level, 48 h; actives raise or lower the signal. The method, boiled down: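 Gene-expression endpoint in HepaRG hepatic cells: duplicate 8-point concentration-response, highest 100 uM, 48 h treatment in serum-free medium with 0.5% DMSO. SLC22A6 expression measured by qRT-PCR, normalised to ACTB/GAPDH/POLR2A.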

Read-out in experiment [14]: solute carrier (SLC10A1), SLC10A1 (gene 6554)
The experiment in a line: LTEA_HepaRG_SLC10A1: Life Technologies and Expression Analysis (LTEA) Assay for solute carrier (SLC10A1) using HepaRG (AID 2283657; active = hit-call score of the fitted dose curve at least 0.9, where 1 is the maximum; inactive = score below 0.9). Conditions: mRNA level, 48 h; actives raise or lower the signal. The method, boiled down: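 SLC10A1 transcript measured by TaqMan qRT-PCR, housekeeping-normalised, after 48 h chemical treatment of human HepaRG cells. Eight concentrations (half-log, max 100 uM, 0.5% DMSO vehicle) in duplicate; fitted bidirectionally against DMSO baseline.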

Read-out in experiment [15]: matrix metalloproteinase-1 (MMP1), MMP1 (gene 4312)
Nature of the experiment: LTEA_HepaRG_MMP1: Life Technologies and Expression Analysis (LTEA) Assay for matrix metalloproteinase-1 (MMP1) using HepaRG (AID 2283658; active = hit-call score of the fitted dose curve at least 0.9, where 1 is the maximum; inactive = score below 0.9). The note with it: mRNA level, 48 h; actives raise or lower the signal. The procedure, abridged: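 In this screen, human liver HepaRG cultures receive each chemical in duplicate for 48 h (top 100 uM, 0.5% DMSO). MMP1 expression is then quantified by TaqMan qRT-PCR with ACTB/GAPDH/POLR2A normalization.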

Experiment [16] has as its system Thyroperoxidase (TPO), gene 54314. The experiment in a line: CCTE_Simmons_AUR_rTPO: CCTE's Amplex UltraRed Assay for Thyroperoxidase (TPO) Inhibition, Simmons Lab (AID 2283662). The procedure, abridged: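 Rat thyroid microsomes (5 ug protein) were incubated with test compound (8 concentrations, 5 nM–87.5 uM final, 0.5% DMSO), 25 uM Amplex UltraRed and 300 uM H2O2 in 200 mM phosphate buffer for 30 min at 37C in the dark; fluorescence read at 544/590 nm.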

Experiment [17] in a line: CCTE_Simmons_CellTiterGLO_HEK293T: Viability Assessment in CCTE's Assays for Thyroperoxidase (TPO) Inhibition, Simmons Lab (AID 2283665).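 Also: cells exposed to compound for 24 h before readout; actives reduce ATP signal below DMSO vehicle meaning cytotoxicity.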 The method, boiled down: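 Luminescent ATP readout (CellTiter-Glo, 20 min at room temperature) after 24 hr exposure of HEK293T cells to 5 nM–87.5 uM final compound; signal loss relative to DMSO vehicle indicated cytotoxicity; dichlone titrated as positive control.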
Background: In ATP-based viability assays light output follows the ATP content of the culture.

Read-out in experiment [18]: Cytochrome P450 (CYP24A1_1), CYP24A1 (gene 1591)
Nature of the experiment: LTEA_HepaRG_CYP24A1_1: Life Technologies and Expression Analysis (LTEA) Assay for Cytochrome P450 (CYP24A1_1) using HepaRG (AID 2283671; active = hit-call score of the fitted dose curve at least 0.9, where 1 is the maximum; inactive = score below 0.9). Conditions: mRNA level, 48 h; actives raise or lower the signal. The method, boiled down: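 Differentiated human HepaRG cells were exposed in duplicate for 48 h in serum-free induction medium to eight concentrations (top 100 uM, half-log steps, 0.5% DMSO). CYP24A1 mRNA was quantified by TaqMan qRT-PCR, normalized to ACTB, GAPDH and POLR2A, and fitted bidirectionally versus DMSO.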

In the case of `NCCO`, the outcome in [1], in [2], in experiment [3], in experiment [4], in experiment [5] and in [6] was inactive. Moreover, the outcome in experiment [7] and in experiment [8] was inactive.
In the case of `CCCCc1ccc2c(n1)[C@@H](c1ccc(OC)cc1C[C@H](C)C(=O)O)[C@H](C(=O)O)[C@H]2c1ccc2c(c1)OCO2`, the result in [1], in experiment [2], in experiment [3], in [4], in experiment [9] and in [6] was inactive. The outcome in [7] and in experiment [10] was inactive.
As to `CCCCCCCCCCO`, the outcome in [1], in experiment [2], in [3], in experiment [4], in [5] and in [6] was inactive. Moreover, the call in experiment [7] and in experiment [11] was inactive.
In the case of `O=C(O)CCCCC(=O)O`, the call in experiment [1], in experiment [2], in experiment [3], in experiment [4], in [5] and in [6] was inactive. Moreover, the compound was classed as inactive in experiment [7].
Regarding `CCOC(=O)CCC(=O)OCC`, the result in experiment [1], in experiment [2], in [3], in [4], in [6] and in experiment [7] was inactive.
As to `Oc1ccc2c(c1)OC[C@@H](N1CCC(O)(c3ccc(F)cc3)CC1)[C@H]2O`, the compound was classed as inactive in experiment [1], in experiment [2], in experiment [3], in [4], in experiment [5] and in experiment [9]. Further, the compound was called inactive in [6], in [7] and in experiment [8]. For the same compound, the AC50 in [11] is 1.46 µM (active).
In the case of `CCCCCC(=O)O`, the compound was classed as inactive in [1], in [2], in experiment [3], in experiment [4], in experiment [5] and in experiment [9]. The compound was classed as inactive in [6], in experiment [7] and in experiment [8].
As for `NS(=O)(=O)c1cc2c(cc1Cl)NCNS2(=O)=O`, the compound was classed as inactive in [1], in experiment [2], in [3], in experiment [4], in experiment [5] and in experiment [6]. In [7], the compound was classed as inactive.
Consider `COCCOC[C@H](CC1(C(=O)NC2CCC(C(=O)O)CC2)CCCC1)C(=O)Oc1ccc2c(c1)CCC2` (some centres not stated), for which the outcome in experiment [1], in [2], in experiment [3], in experiment [4], in [5] and in experiment [6] was inactive. Moreover, the call in experiment [7] and in experiment [8] was inactive.
As to `CC(=O)OC/C=C(\C)CCC=C(C)C`, the call in [1], in experiment [2], in experiment [3], in experiment [4], in experiment [5] and in experiment [12] was inactive. The call in experiment [13], in experiment [9], in experiment [7], in experiment [14], in experiment [15] and in experiment [16] was inactive. The result in experiment [18] was inactive. Also, the AC50 in [17] was 24.6 µM (active); in experiment [11] it was 52.8 µM (active).
In the case of `Nc1ccc2c(c1)C(=O)c1ccccc1C2=O`, the outcome in experiment [1], in experiment [2], in experiment [3], in [4], in [6] and in experiment [7] was inactive.

Broadly, the AC50 is the concentration at which the activity in the assay is half-maximal.
